According to PubChem BioAssay (NCATS):
Results filed as inconclusive are left out. The source made the active and inactive calls. Unless noted, the call rests on the fitted dose curve; in most records, active means well fitted curve in the direction sought with a large enough effect; inconclusive means small, poorly fitted or top-dose-only effect, or another doubt; inactive means no such curve, though single readings can be large; an effect the other way counts as inactive or inconclusive.

Experiments:
[1] = target: Mitogen-activated protein kinase 10 (Mus musculus) (UniProt Q61831); test: JNK3 AlphaScreen Assay (AID 530; active means well fitted curve in either direction with a large enough effect, not every such curve was filed as active;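 further: kinase came from lysate of stimulated human HepG2 cells; signal reports phosphorylation of biotinylated GST-cJun 1-79 at Ser73 with 10 µM ATP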)
Procedure, shortened: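 Inhibitors reduce antibody binding to phosphorylated biotin-cJun, lowering AlphaScreen luminescence. Lysates from HepG2 cells pre-activated by IL-1beta plus TNF-alpha supplied JNK3; compounds were titrated.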

[2] = target: 3',5'-cyclic-AMP phosphodiesterase 4B (Homo sapiens) (UniProt Q07343); test: qHTS Assay for Inhibitors of PDE-IV (AID 607; active means well fitted activation curve with a large enough effect in the main read-out, with a control signal flat, not every such curve was filed as active)
3',5'-cyclic-AMP phosphodiesterase 4B (Homo sapiens), sequence (Q07343 whole entry, looked up): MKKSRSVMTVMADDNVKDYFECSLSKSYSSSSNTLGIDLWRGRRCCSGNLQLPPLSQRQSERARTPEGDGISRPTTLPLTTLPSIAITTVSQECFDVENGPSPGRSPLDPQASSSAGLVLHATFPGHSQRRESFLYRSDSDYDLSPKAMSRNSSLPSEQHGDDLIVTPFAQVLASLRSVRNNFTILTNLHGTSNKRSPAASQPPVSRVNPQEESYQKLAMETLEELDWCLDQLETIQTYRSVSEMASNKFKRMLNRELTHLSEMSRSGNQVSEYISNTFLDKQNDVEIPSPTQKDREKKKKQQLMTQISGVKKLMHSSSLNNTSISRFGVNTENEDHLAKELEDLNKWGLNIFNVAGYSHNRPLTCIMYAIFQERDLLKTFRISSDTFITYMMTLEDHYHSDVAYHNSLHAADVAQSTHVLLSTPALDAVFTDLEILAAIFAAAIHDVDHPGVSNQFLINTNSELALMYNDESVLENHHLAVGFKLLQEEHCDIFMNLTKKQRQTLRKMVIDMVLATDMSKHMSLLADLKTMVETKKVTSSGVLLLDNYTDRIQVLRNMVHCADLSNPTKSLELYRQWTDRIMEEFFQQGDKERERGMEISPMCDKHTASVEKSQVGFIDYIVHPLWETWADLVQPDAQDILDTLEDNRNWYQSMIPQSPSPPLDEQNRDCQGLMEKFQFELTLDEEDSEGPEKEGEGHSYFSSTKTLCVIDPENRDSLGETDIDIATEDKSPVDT
Procedure, shortened: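 HEK293 ACTOne cells with CNG channel (1000/well), endogenous PDE4; membrane potential dye, compounds up to 22.9 uM final. Fluorescence Ex 535/Em 590; RO 20-1724 (100 uM final) as reference.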

[3] = target: Cytochrome P450 3A4 (Homo sapiens) (UniProt P08684); test: qHTS Assay for Activators of Cytochrome P450 3A4 (AID 885); further: nearly all actives have a fitted effect of over 65% in size
Cytochrome P450 3A4 (Homo sapiens), sequence (P08684 whole entry, looked up): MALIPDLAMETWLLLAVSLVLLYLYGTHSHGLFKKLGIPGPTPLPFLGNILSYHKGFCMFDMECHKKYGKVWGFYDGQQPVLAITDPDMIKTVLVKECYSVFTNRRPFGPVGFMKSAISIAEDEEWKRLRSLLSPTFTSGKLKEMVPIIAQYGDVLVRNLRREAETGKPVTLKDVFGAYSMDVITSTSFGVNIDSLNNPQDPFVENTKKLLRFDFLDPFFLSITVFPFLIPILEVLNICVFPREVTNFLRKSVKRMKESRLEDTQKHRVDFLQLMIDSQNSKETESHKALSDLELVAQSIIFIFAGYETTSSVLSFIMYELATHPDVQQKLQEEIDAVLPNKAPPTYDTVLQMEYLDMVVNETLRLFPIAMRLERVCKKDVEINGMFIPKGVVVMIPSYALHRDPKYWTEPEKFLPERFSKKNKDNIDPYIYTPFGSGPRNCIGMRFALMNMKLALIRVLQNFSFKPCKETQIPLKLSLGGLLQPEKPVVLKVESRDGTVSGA
Procedure, shortened: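 Human CYP3A4 (20 nM) with Luciferin-PPXE at 25 uM (its KM) in 200 mM KPO4; 10 min compound preincubation, then NADPH regeneration and 60 min reaction at RT. Luciferin read by luminescence; normalized to 57 uM ketoconazole full inhibition.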

[4] = target: ATP-dependent 6-phosphofructokinase (Trypanosoma brucei brucei) (UniProt O15648); test: qHTS Assay to Find Inhibitors of T. brucei phosphofructokinase: hit validation (AID 492961);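 further: luminescence reports ADP formed as PFK phosphorylates fructose-6-phosphate with ATP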
ATP-dependent 6-phosphofructokinase (Trypanosoma brucei brucei), sequence (O15648 whole entry, looked up): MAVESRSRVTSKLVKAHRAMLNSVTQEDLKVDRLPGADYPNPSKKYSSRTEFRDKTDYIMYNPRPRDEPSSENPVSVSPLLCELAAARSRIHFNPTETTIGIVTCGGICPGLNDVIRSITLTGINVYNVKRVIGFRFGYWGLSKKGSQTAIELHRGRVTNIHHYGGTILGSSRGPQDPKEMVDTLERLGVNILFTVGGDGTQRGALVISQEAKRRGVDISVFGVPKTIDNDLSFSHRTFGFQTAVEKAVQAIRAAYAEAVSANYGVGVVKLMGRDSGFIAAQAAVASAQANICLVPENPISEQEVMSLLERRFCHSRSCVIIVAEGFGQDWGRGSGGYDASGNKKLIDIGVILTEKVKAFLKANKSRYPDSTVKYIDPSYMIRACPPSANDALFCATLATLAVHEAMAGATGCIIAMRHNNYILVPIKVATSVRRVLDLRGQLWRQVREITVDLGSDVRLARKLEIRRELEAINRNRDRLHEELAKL
Procedure, shortened: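 PFK 1.25 nM, F6P 0.5 mM, ATP 0.1 mM, MgCl2 5 mM, 0.1 M TEA pH 8.0, Tween20 0.01%, BSA 0.1%; 45 min RT. ADP-Glo two-step detection, luminescence. qHTS titration; curve fitting with curve-class categorization.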

[5] = target: Ubiquitin carboxyl-terminal hydrolase 1 (Homo sapiens) (UniProt O94782); test: Inhibitors of USP1/UAF1: Pilot qHTS (AID 504865); further: potency means the concentration at half of the fitted maximal effect; nearly all actives have a fitted effect of over 35% in size
Ubiquitin carboxyl-terminal hydrolase 1 (Homo sapiens), sequence (O94782 whole entry, looked up): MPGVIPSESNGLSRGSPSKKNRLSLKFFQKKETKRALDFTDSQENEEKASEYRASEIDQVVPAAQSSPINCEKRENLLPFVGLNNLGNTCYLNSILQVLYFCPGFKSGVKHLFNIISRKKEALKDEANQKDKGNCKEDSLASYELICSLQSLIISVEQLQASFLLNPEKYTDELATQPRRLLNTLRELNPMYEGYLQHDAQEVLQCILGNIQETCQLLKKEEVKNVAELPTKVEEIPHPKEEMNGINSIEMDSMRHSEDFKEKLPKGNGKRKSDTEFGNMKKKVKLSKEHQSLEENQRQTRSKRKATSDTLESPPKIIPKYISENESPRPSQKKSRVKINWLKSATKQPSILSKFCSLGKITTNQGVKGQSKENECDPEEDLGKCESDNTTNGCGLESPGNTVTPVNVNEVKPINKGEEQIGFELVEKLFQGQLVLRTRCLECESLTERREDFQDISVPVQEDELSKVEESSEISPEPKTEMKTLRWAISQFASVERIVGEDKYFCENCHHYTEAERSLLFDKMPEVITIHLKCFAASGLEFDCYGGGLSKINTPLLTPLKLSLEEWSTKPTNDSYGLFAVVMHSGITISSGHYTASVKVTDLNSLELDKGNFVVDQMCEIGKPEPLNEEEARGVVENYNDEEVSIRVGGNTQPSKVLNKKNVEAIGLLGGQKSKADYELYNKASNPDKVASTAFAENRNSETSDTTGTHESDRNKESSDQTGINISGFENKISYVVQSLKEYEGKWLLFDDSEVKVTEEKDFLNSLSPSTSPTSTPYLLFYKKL
Procedure, shortened: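 Deubiquitinase activity followed as kinetic rhodamine fluorescence release from 150 nM Ub-Rho. 1 nM USP1/UAF1 with compound, after 15 min room-temperature preincubation, in HEPES pH 7.8 buffer containing TCEP, EDTA, BSA and Tween-20.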

[6] = target: Luciferin 4-monooxygenase (Photinus pyralis) (UniProt P08659); test: Biochemical firefly luciferase enzyme assay for NPC (AID 624030);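 further: purified P. pyralis luciferase at 10 nM with luciferin and ATP substrate; nearly all actives have a fitted effect of over 70% in size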
Luciferin 4-monooxygenase (Photinus pyralis), sequence (P08659 whole entry, looked up): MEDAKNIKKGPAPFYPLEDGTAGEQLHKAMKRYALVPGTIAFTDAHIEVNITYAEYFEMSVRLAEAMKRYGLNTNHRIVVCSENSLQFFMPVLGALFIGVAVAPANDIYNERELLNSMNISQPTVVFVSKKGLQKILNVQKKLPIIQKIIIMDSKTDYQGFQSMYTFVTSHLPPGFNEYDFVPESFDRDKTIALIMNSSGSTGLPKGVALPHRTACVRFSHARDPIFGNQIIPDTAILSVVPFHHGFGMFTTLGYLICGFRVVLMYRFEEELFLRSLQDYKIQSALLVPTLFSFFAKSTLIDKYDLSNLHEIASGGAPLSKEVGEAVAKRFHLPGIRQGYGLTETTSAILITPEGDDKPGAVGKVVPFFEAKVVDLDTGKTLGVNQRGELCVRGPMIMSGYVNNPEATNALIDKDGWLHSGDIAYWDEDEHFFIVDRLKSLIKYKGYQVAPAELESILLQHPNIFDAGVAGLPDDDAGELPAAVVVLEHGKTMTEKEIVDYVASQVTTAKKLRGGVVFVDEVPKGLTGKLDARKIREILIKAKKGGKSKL
Procedure, shortened: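 Counter-screen for direct inhibition of the luciferase enzyme by approved-drug library compounds, run at 10 nM enzyme in 50 mM Tris acetate (final). Luminescence was read within 5 min of enzyme-buffer addition and normalized to PTC124 versus DMSO (0%).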

[7] = S16 Schwann cell PMP22 intronic element beta-lactamase assay (AID 624044; calls by dose curve; further: nearly all actives have a fitted effect of over 15% in size)
Procedure, shortened: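 Rat S16 Schwann cells with beta-Lac driven by a PMP22 intronic element, compound-treated 24 h at 37 °C. LiveBLAzer FRET B/G read: 460 nm normalized to potassium clavulanate vs DMSO; 535 nm FRET as viability; concentration-effect curves classified.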

[8] = qHTS profiling for inhibitors of Plasmodium falciparum proliferation (AID 504749); further: potency means the concentration at half of the fitted maximal effect; nearly all actives have a fitted effect of over 60% in size; conditions: P. falciparum in erythrocytes, SYBR Green DNA, 72 h
Procedure, shortened: (§1)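 Parasite proliferation within erythrocytes, 72 h exposure. Endpoint: SYBR Green I fluorescence after overnight lysis at room temperature. Controls: 0.29 uM artemisinin, DMSO.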

3D7 = test: as above; conditions: P. falciparum in erythrocytes, SYBR Green DNA, 72 h; series mostly up to 12.8 µM
Procedure, shortened: as §1

7G8 = test: as above; conditions: P. falciparum in erythrocytes, SYBR Green DNA, 72 h; series mostly up to 12.8 µM
Procedure, shortened: as §1

AA1029 = test: as above; conditions: P. falciparum in erythrocytes, SYBR Green DNA, 72 h; series mostly up to 12.8 µM
Procedure, shortened: as §1

AS120 = test: as above; conditions: P. falciparum in erythrocytes, SYBR Green DNA, 72 h; series mostly up to 12.8 µM
Procedure, shortened: as §1

ATS189 = test: as above; conditions: P. falciparum in erythrocytes, SYBR Green DNA, 72 h; series mostly up to 12.8 µM
Procedure, shortened: as §1

ATS95 = test: as above; conditions: P. falciparum in erythrocytes, SYBR Green DNA, 72 h; series mostly up to 12.8 µM
Procedure, shortened: as §1

C2A = test: as above; conditions: P. falciparum in erythrocytes, SYBR Green DNA, 72 h; series mostly up to 12.8 µM
Procedure, shortened: as §1

CP185 = test: as above; conditions: P. falciparum in erythrocytes, SYBR Green DNA, 72 h; series mostly up to 12.8 µM
Procedure, shortened: as §1

CP191 = test: as above; conditions: P. falciparum in erythrocytes, SYBR Green DNA, 72 h; series mostly up to 12.8 µM
Procedure, shortened: as §1

CP192 = test: as above; conditions: P. falciparum in erythrocytes, SYBR Green DNA, 72 h; series mostly up to 12.8 µM
Procedure, shortened: as §1

CP194 = test: as above; conditions: P. falciparum in erythrocytes, SYBR Green DNA, 72 h; series mostly up to 12.8 µM
Procedure, shortened: as §1

CP201 = test: as above; conditions: P. falciparum in erythrocytes, SYBR Green DNA, 72 h; series mostly up to 12.8 µM
Procedure, shortened: as §1

CP203 = test: as above; conditions: P. falciparum in erythrocytes, SYBR Green DNA, 72 h; series mostly up to 12.8 µM
Procedure, shortened: as §1

CP211 = test: as above; conditions: P. falciparum in erythrocytes, SYBR Green DNA, 72 h; series mostly up to 12.8 µM
Procedure, shortened: as §1

CP215 = test: as above; conditions: P. falciparum in erythrocytes, SYBR Green DNA, 72 h; series mostly up to 12.8 µM
Procedure, shortened: as §1

CP217 = test: as above; conditions: P. falciparum in erythrocytes, SYBR Green DNA, 72 h; series mostly up to 12.8 µM
Procedure, shortened: as §1

CP237 = test: as above; conditions: P. falciparum in erythrocytes, SYBR Green DNA, 72 h; series mostly up to 12.8 µM
Procedure, shortened: as §1

CP238 = test: as above; conditions: P. falciparum in erythrocytes, SYBR Green DNA, 72 h; series mostly up to 12.8 µM
Procedure, shortened: as §1

CP247 = test: as above; conditions: P. falciparum in erythrocytes, SYBR Green DNA, 72 h; series mostly up to 12.8 µM
Procedure, shortened: as §1

CP250 = test: as above; conditions: P. falciparum in erythrocytes, SYBR Green DNA, 72 h; series mostly up to 12.8 µM
Procedure, shortened: as §1

CP252 = test: as above; conditions: P. falciparum in erythrocytes, SYBR Green DNA, 72 h; series mostly up to 12.8 µM
Procedure, shortened: as §1

CP256 = test: as above; conditions: P. falciparum in erythrocytes, SYBR Green DNA, 72 h; series mostly up to 12.8 µM
Procedure, shortened: as §1

CP260 = test: as above; conditions: P. falciparum in erythrocytes, SYBR Green DNA, 72 h; series mostly up to 12.8 µM
Procedure, shortened: as §1

CP262 = test: as above; conditions: P. falciparum in erythrocytes, SYBR Green DNA, 72 h; series mostly up to 12.8 µM
Procedure, shortened: as §1

Measured: Potency

COc1cc(N[C@@H](C)CCCN)c2ncccc2c1
active: [5] 3980 nM | [8]; parasite line A 1580 nM | [8]; parasite line B 2820 nM | 3D7 1780 nM | 7G8 316 nM | AA1029 2510 nM | AS120 794 nM | ATS189 2240 nM | ATS95 3160 nM | C2A 2820 nM | CP185 2000 nM | CP191 1000 nM | CP192 2560 nM | CP194 3610 nM | CP201 4550 nM | CP203 3610 nM | CP211 2280 nM | CP215 3610 nM | CP217 1120 nM | CP237 2510 nM | CP238 2240 nM | CP247 3550 nM | CP250 1260 nM | CP252 1260 nM | CP256 1260 nM | CP260 1410 nM | CP262 1280 nM
inactive: [1] | [2] | [3] | [4] | [6] | [7]
